Among the data in PubChem BioAssay AID662 (National Center for Advancing Translational Sciences (NCATS), 2007) are Potency values, retold here.

Among all 71,000 compounds or so, about 1,800 (2.5%) were called active. About 26% were inconclusive and are not listed. Calls come from the whole dose curve; as a rule, active = well fitted activation curve with a large enough effect in the signal ratio, with a control signal flat (not every such curve was filed as active); inconclusive = small, poorly fitted or top-dose-only effect, or effect the other way, or a change in a side signal; inactive = flat fitted curve, though single readings scatter; the % refers to the signal ratio. Shown is part of a subset that was picked to be rich in actives. A call without a number means that no potency is given here.
Potency is the fitted concentration of half-maximal effect.

The nature of the experiment: Cell signaling CRE-BLA (Fsk stim). As to conditions: CHO CRE-bla reporter (cAMP response element driving beta-lactamase), forskolin EC10, beta-lactamase ratio; series mostly up to 38.2 µM. An excerpt:
NIH Molecular Libraries Screening Centers Network [MLSCN]
NIH Chemical Genomics Center [NCGC]
Assay Provider: Marshall W. Nirenberg, U.S. National heart lung & blood institute
Memories persist for different lengths of time, from seconds or minutes to a lifetime. There are two kinds of memory: short-term memory (STM) and long-term memory (LTM). STM lasts for minutes to hours, which maybe mediated by modifications of molecules involved in synaptic functions. LTM lasts for days or longer, and may be due to the formation of new synapses or restructuring of existing synapses. LTM, but not STM, requires gene transcription and synthesis of proteins. CREB (cyclic-AMP Responsive Element Binding Protein) is one of the candidates plays an important role for enhancement of some types of LTM. CREB, a family of transcription factors, regulates the transcription of genes containing cAMP Responsive Elements (CRE). CRE is a nucleotide sequence often found in the promoter regions of genes that are binding sites for CREB.
Using a beta-lactamase reporter-gene under control of cAMP responsive element, a cell-based assay [CellSensor(TM) CRE-bla CHO developed by Invitrogen Corp.] was used to measure forskolin-induced signaling. Library compounds were measured for their ability to modulate positively or negatively the action of EC10 NKH 477, a water soluble forskolin, on reporter gene activity. Compounds were screened in a titration series in 1536-well format. Positive and negative modulators were identified based on the AC50 values derived from the screening data.
NCGC Assay Protocol Summary
2000 cells/5uL in Opti-MEM medium containing 0.5% dialyzed FBS, 0.1 mM NEAA, 1 mM sodium pyruvate and 10 mM HEPES was dispensed into 1536-well plates and cells were cultured at 37 degrees Celsius overnight. […] And then the plates were incubated at 37 degrees Celsius for 3 hours. 1 uL of CCF4-dye mixture was added to each well. After incubated at room temperature for 2 hours the plates were measured on an EnVision plate reader at Excitation 405nm, Emission1=460nm and Emission 2=530nm. The %Activity was determined from the ratio of 460nm/530nm.
Keywords: NIH Roadmap, MLSCN, MLSMR, qHTS, NCGC, CRE, beta-lactamase reporter-gene assay.
Consider `ClC(Cl)=C(Cl)C(Cl)=C(Cl)Cl`, for which the Potency entry was “inactive”.

With `COc1ccc(S(=O)(=O)NCc2ccc(C(=O)N3CCC4(CC3)OCCO4)cc2)cc1`, the Potency result is “inactive”.

With `Cc1cc(-c2ccc(N)c(C)c2)ccc1N`, the Potency entry is “inactive”.

On to `O=C(c1cc2nc(-c3ccccc3)cc(-c3ccccc3)n2n1)N1CCC2(CC1)OCCO2`, for which the Potency was 2.51 µM (active).

As to `C[C@@]1([C@@H](NP(=O)(c2ccccc2)c2ccccc2)c2ccccc2)C[C@H]1CCO`, the Potency result is “inactive”.

Take `N[C@H](Cc1o[nH]c(=O)c1Cl)C(=O)O`: the Potency entry was “inactive”.

In the case of `CCCCCCN=C(CC)c1c(O)n(CCCC)c(=O)[nH]c1=O`, the Potency was 10 µM (active).

As to `CCC(=NCCCO)c1c(O)n(-c2ccc(OC)cc2)c(=O)[nH]c1=O`, the Potency result is “inactive”.

For the compound `O=C(c1cc(S(=O)(=O)N2CCOCC2)ccc1F)N1CCC2(CC1)OCCO2`, the Potency result was “inactive”.

As for `ClC(Cl)(Cl)c1ccccc1`, the Potency result is “inactive”.
